# A number with no mark means an inactive call. Inconclusive results are not listed. Entries that show only a call come without a potency. The source made the active and inactive calls. Unless noted, calls come from the whole dose curve.
# What was measured:
# [1] = Nuclear factor erythroid 2-related factor 2/antioxidant responsive element (Nrf2/ARE) small molecule agonists: qHTS cell viability counter screen in human keratinocytes (AID 1919968; active = well fitted curve in the direction sought with a large enough effect in the repeat runs; an effect the other way counts as inactive or inconclusive; note: nearly all actives have a fitted effect of over 55% in size)
# Outline: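 Fluorescence read-out from CellTiter-Fluor after 1 h at 37 C. Wells held HaCaT-derived ARE-luciferase reporter cells (1,500/well) treated 23 h with DMSO-dissolved compounds. Run in the same wells as the luciferase agonist read.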
# [2] = Nuclear factor erythroid 2-related factor 2/antioxidant responsive element (Nrf2/ARE) small molecule agonists: luciferase reporter gene qHTS assay in human keratinocytes (AID 1919969); note: nearly all actives have a fitted effect of over 35% in size
# [3] = molecular target: Gonadotropin-releasing hormone receptor (Homo sapiens) (UniProt P30968); experiment: Human gonadotropin-releasing hormone receptor (GnRHR) small molecule agonists, calcium flux assay in GnRHR-HEK293 cells (AID 1920063); note: nearly all actives have a fitted effect of over 35% in size
# Chain of Gonadotropin-releasing hormone receptor (Homo sapiens) (P30968 whole entry, looked up): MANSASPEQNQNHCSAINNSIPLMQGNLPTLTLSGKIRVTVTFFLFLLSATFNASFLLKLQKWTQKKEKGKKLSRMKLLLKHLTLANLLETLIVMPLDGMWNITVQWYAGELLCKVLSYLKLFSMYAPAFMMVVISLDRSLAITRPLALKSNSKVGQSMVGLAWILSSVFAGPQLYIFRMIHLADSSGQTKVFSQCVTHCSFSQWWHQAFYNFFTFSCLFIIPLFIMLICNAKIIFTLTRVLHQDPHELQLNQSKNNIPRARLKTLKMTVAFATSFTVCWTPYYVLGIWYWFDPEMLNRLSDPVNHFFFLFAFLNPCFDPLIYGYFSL
# Outline: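 Calcium-dye fluorescence, Ex/Em=480/540, recorded every 1 sec over 3 min after compound addition to GnRHR-HEK293 cells. Cells had been seeded 18 hours earlier and dye-loaded for 1 hour at 37 C. Fifteen concentrations, triplicates.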
# [4] = molecular target: KiSS-1 receptor (Homo sapiens) (UniProt Q969F8); experiment: Human kisspeptin (KISS1R) small molecule agonists, calcium flux assay in KISS1R-HEK293 cells (AID 1920064; active = well fitted curve in the direction sought with a large enough effect in the repeat runs; an effect the other way counts as inactive or inconclusive)
# Chain of KiSS-1 receptor (Homo sapiens) (Q969F8 whole entry, looked up): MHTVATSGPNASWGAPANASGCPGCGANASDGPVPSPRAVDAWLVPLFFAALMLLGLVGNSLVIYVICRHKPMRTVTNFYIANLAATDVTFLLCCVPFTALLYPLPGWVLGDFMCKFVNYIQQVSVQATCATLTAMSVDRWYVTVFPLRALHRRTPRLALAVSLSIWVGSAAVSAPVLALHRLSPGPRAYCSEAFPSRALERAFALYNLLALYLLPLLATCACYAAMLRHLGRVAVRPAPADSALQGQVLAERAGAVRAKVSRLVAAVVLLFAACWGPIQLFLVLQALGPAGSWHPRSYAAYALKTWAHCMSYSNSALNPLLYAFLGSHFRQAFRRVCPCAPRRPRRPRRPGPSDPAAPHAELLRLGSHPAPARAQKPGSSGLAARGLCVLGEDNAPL
# Outline: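 Calcium flux read-out: kinetic fluorescence at Ex/Em=480/540, 1 s intervals over 3 min, after pin-tool compound addition to dye-loaded KISS1R-HEK293 cells. Fifteen concentrations, triplicates.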
# [5] = G protein-coupled receptor (GPCR) small molecule agonists, calcium flux assay: HEK293 wild type cell line counter screen (AID 1920065)
# Outline: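 Agonist mode; 18 h seeding at 37 C, 1 h dye load at 37 C; compounds pinned from DMSO, ATP as positive control; kinetic fluorescence 480/540 nm, 3 min, 1 s reads; 15 concentrations, triplicate.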
# [6] = p53 small molecule agonists, cell-based qHTS assay with human liver microsomes (AID 1963577);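 note: p53 response element beta-lactamase reporter cells with liver microsomes plus NADPH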
# Outline: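 In this qHTS, p53 response-element beta-lactamase cells receive test compound together with a microsome/NADPH activating system (0.5 mg/mL final each) and are incubated 16 h at 37 C before LiveBLAzer fluorescence detection.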
# [7] = p53 small molecule agonists, cell-based qHTS assay with rat liver microsomes (AID 1963578)
# Outline: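 Agonist mode in p53RE-bla reporter cells, with compounds co-incubated 16 h at 37 C alongside 0.5 mg/mL rat liver microsomes and 0.5 mg/mL NADPH (final), followed by a 2 h LiveBLAzer detection step.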
# [8] = p53 small molecule agonists, cell-based qHTS assay with human liver microsomes: qHTS cell viability counter screen (AID 1963579); note: nearly all actives have a fitted effect of over 45% in size
# Outline: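 Metabolically activated exposure: compounds, human liver microsomes and NADPH (0.5 mg/mL final apiece) were added to p53RE-bla cells seeded 5 h earlier, left 16 h at 37 C, and then assessed for viability by CellTiter-Glo luminescence.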
# [9] = p53 small molecule agonists, cell-based qHTS assay with rat liver microsomes: qHTS cell viability counter screen (AID 1963580); note: nearly all actives have a fitted effect of over 45% in size
# Outline: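 Cytotoxicity counter screen: intracellular ATP read by CellTiter-Glo luminescence in the p53 reporter wells. HCT-116 p53RE-bla cells were treated for 16 h at 37 C alongside rat liver microsomes and NADPH, each 0.5 mg/mL final.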
# [10] = p53 small molecule agonists, cell-based qHTS assay (AID 1963582; active = well fitted activation curve with a large enough effect in the signal ratio in the repeat runs, not every such curve was filed as active; the % refers to the signal ratio; note: potency is the fitted concentration of half-maximal effect)
# Outline: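 Fluorescence intensity read-out of a beta-lactamase reporter under a p53 response element. Cells were exposed to DMSO-dissolved compounds for 16 h at 37 C, then developed with FRET substrate for 2 h at RT.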
# [11] = molecular target: 5-hydroxytryptamine receptor 2A (Homo sapiens) (UniProt P28223); experiment: 5-hydroxytryptamine receptor 2A (HTR2A) small molecule antagonists, cell-based qHTS assay (AID 1963586); note: nearly all actives have a fitted effect of over 45% in size; note: potency is the fitted concentration of half-maximal effect
# Chain of 5-hydroxytryptamine receptor 2A (Homo sapiens) (P28223 whole entry, looked up): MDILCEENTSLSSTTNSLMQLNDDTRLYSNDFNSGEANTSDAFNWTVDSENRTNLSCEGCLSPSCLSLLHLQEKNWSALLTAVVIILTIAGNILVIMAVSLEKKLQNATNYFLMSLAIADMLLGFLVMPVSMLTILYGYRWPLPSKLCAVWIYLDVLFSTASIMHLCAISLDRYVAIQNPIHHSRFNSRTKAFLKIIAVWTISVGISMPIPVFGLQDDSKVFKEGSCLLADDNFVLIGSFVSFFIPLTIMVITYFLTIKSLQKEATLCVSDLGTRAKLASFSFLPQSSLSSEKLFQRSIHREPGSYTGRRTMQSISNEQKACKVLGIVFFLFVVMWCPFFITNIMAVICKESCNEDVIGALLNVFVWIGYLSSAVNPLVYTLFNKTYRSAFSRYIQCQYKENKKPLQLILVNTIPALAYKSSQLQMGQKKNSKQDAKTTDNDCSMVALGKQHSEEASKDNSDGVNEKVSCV
# Outline: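 CHO cells stably expressing human HTR2A were plated for 18 h at 37 C, then loaded with calcium dye for 1 h. Compounds were preincubated 5 min at room temperature before DOI (4 nM solution) was added. Kinetic fluorescence was read for 3 min.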
# [12] = molecular target: 5-hydroxytryptamine receptor 2A (Homo sapiens) (UniProt P28223); experiment: 5-hydroxytryptamine receptor 2A (HTR2A) small molecule agonists, cell-based qHTS assay (AID 1963587); note: nearly all actives have a fitted effect of over 30% in size; note: potency is the fitted concentration of half-maximal effect
# Outline: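 Kinetic calcium-flux fluorescence (2 min, 1 sec intervals) after compound addition in agonist mode. HTR2A-CHO cells were cultured 18 h, then dye-loaded 1 h at 37 C.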
# [13] = molecular target: Muscarinic acetylcholine receptor M1 (Homo sapiens) (UniProt P11229); experiment: Cholinergic receptor muscarinic 1 (CHRM1) small molecule antagonists, cell-based qHTS assay (AID 1963588); note: nearly all actives have a fitted effect of over 40% in size
# Chain of Muscarinic acetylcholine receptor M1 (Homo sapiens) (P11229 whole entry, looked up): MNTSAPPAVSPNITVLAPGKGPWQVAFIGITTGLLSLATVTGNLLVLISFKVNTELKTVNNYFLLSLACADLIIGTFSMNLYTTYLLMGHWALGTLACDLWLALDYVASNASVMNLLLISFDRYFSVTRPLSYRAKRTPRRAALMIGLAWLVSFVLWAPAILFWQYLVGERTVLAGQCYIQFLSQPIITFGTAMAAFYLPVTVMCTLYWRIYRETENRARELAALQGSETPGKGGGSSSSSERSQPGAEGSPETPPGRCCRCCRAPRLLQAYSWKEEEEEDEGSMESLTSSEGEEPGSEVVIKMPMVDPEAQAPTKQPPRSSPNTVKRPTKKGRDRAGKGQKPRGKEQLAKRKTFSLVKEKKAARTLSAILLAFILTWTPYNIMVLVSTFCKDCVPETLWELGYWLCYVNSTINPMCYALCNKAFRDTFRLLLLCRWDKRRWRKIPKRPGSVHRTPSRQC
# Outline: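 Compounds were tested at 15 concentrations in three independent runs. Dye-loaded CHRM1-CHO cells were exposed 5 min at room temperature before stimulation by acetylcholine added at 50nM. Intracellular calcium was read kinetically on FDSS for 3 min.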
# [14] = molecular target: Muscarinic acetylcholine receptor M1 (Homo sapiens) (UniProt P11229); experiment: Cholinergic receptor muscarinic 1 (CHRM1) small molecule agonists, cell-based qHTS assay (AID 1963589); note: nearly all actives have a fitted effect of over 35% in size
# Outline: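 Calcium flux read-out: kinetic fluorescence at 1 sec intervals after pin-tool compound addition to dye-loaded CHRM1-CHO cells (human M1). Agonist mode; 15 concentrations tested in triplicate independent runs.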
# [15] = cAMP Responsive Elements (CRE) small molecule agonists, cell-based qHTS assay (AID 1963590)
# Outline: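 Beta-lactamase reporter readout: LiveBLAzer B/G FRET substrate, 2 h at room temperature, added after 3 h compound treatment of CRE-bla HEK 293T cells at 37 C/5% CO2.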
# [16] = molecular target: Beta-2 adrenergic receptor (Homo sapiens) (UniProt P07550); experiment: Adrenergic beta2 receptor (ADRB2) small molecule antagonists, cell-based qHTS assay (AID 1963592); note: series mostly up to about 92 µM; nearly all actives have a fitted effect of over 50% in size
# Chain of Beta-2 adrenergic receptor (Homo sapiens) (P07550 whole entry, looked up): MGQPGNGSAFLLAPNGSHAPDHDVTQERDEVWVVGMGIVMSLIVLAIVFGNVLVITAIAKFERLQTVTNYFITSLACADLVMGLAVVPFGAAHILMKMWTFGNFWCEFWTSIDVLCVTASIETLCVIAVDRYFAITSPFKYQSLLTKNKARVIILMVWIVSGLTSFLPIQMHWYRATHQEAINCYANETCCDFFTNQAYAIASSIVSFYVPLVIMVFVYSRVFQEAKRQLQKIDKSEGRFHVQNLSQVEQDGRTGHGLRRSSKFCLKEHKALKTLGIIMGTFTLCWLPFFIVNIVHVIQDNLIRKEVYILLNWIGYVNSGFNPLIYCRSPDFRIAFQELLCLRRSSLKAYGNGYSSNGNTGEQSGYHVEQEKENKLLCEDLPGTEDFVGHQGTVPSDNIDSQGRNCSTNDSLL
# Outline: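 Assay format: CHO-ADRB2 cells, 18-20hr seeding at 37C/5% CO2, then compound plus 1nM isoproterenol agonist mix for 0.5hr RT. Homogeneous time-resolved fluorescence cAMP detection after 1hr, expressed as 665/615 nm ratio.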
# [17] = molecular target: D(2) dopamine receptor (Homo sapiens) (UniProt P14416); experiment: Dopamine D2 receptor (DRD2) small molecule agonists, cell-based qHTS assay (AID 1963594); note: nearly all actives have a fitted effect of over 35% in size
# Chain of D(2) dopamine receptor (Homo sapiens) (P14416 whole entry, looked up): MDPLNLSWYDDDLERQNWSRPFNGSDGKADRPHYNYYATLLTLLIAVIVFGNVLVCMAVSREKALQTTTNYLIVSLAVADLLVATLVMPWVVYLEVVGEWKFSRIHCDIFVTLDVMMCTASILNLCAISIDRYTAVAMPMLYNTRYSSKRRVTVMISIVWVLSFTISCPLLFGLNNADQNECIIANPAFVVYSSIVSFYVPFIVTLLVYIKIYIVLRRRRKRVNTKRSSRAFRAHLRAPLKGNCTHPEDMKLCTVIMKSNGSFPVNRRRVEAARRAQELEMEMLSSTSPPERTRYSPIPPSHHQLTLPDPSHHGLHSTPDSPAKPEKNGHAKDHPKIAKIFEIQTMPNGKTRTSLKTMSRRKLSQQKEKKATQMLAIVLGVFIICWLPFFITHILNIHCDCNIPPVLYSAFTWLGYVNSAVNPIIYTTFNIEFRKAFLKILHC
# Outline: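 cAMP accumulation in DRD2-HEK293 cells measured by HTRF after 1 h detection; compounds added 10 min before NKH477 (200nM […]) forskolin-analogue stimulation, 30 min at room temperature, with Ro20-1724 present at 0.1 mM final.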
# [18] = molecular target: D(2) dopamine receptor (Homo sapiens) (UniProt P14416); experiment: Dopamine D2 receptor (DRD2) small molecule antagonists, cell-based qHTS assay (AID 1963595; active = well fitted inhibition curve with a large enough effect in the signal ratio in the repeat runs, with a control signal flat; the % refers to the signal ratio)
# Outline: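 Cells were plated and grown for 24 h at 37 °C. Ro20-1724 (0.1 mM final) went in first, then compound for 10 min. NKH477 (200 nM) with quinpirole (12 nM) followed for 30 min at RT, then HTRF detection reagents for 1 h.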
# [19] = cAMP Responsive Elements (CRE) small molecule antagonists, cell-based qHTS assay (AID 1963591; active = well fitted inhibition curve with a large enough effect in the signal ratio in the repeat runs, not every such curve was filed as active; the % refers to the signal ratio)
# Outline: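 HEK293T CRE-bla; 18 h preincubation; compound pin-transfer; NKH477 0.25 uM final, 3 h, 37 C; LiveBLAzer FRET substrate 2 h RT.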
# [20] = molecular target: Beta-2 adrenergic receptor (Homo sapiens) (UniProt P07550); experiment: Adrenergic beta2 receptor (ADRB2) small molecule agonists, cell-based qHTS assay (AID 1963593);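 note: CHO cells stably overexpressing human ADRB2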
# Outline: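 CHO cells stably over-expressing ADRB2 were plated overnight at 37C, then dosed with compounds plus a stimulation mix containing 100uM IBMX and 25uM Ro-20-1724 for 0.5hr at room temperature. cAMP was measured by HTRF competition, 1hr.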
Structure (SMILES),Potency [1],Potency [2],Potency [3],outcome [4],outcome [5],Potency [6],Potency [7],Potency [8],Potency [9],Potency [10],Potency [11],Potency [12],Potency [13],Potency [14],Potency [15],Potency [16],Potency [17],Potency [18],Potency [19],Potency [20]
Oc1cccc2cc3cccc(O)c3c(O)c12,inactive,inactive,inactive,inactive,inactive,inactive,inactive,inactive,inactive,inactive,inactive,inactive,inactive,inactive,inactive,inactive,inactive,–,–,–
NC1[C@H]2CN(c3nc4c(cc3F)c(=O)c(C(=O)O)cn4-c3ccc(F)cc3F)C[C@@H]12 (stereo partly specified),inactive,inactive,inactive,inactive,inactive,inactive,inactive,inactive,inactive,–,–,–,–,–,–,inactive,inactive,inactive,–,–
Brc1ccccn1,inactive,inactive,inactive,inactive,inactive,inactive,inactive,inactive,inactive,inactive,inactive,inactive,inactive,inactive,inactive,inactive,inactive,inactive,inactive,–
CCCCCCCCN1CCCC1=O,inactive,inactive,inactive,inactive,inactive,inactive,inactive,inactive,inactive,inactive,inactive,inactive,inactive,inactive,inactive,inactive,inactive,inactive,inactive,inactive
Oc1ccc(C2CNCCc3c2cc(O)c(O)c3Cl)cc1 (stereo unspecified),inactive,inactive,inactive,inactive,inactive,inactive,inactive,inactive,inactive,inactive,259 nM (active),151 nM (active),inactive,inactive,inactive,–,–,inactive,inactive,–
OCCCCCCO,inactive,inactive,inactive,inactive,inactive,inactive,inactive,inactive,inactive,41300 nM (active),inactive,inactive,inactive,inactive,inactive,inactive,inactive,inactive,inactive,–
CCCCCCCCCCCCCCBr,inactive,inactive,inactive,inactive,inactive,inactive,inactive,inactive,inactive,inactive,inactive,inactive,inactive,inactive,inactive,inactive,inactive,inactive,inactive,inactive
CCOC(=O)NNc1ccc(N(CC)CC(C)O)nn1 (stereo unspecified),inactive,inactive,inactive,inactive,inactive,inactive,inactive,inactive,inactive,inactive,inactive,inactive,inactive,inactive,inactive,inactive,inactive,inactive,inactive,inactive
O=C(O)c1cc(-c2ccc(F)cc2F)ccc1O,inactive,inactive,inactive,inactive,inactive,inactive,inactive,inactive,inactive,–,–,–,–,–,–,inactive,inactive,inactive,–,–
COc1c(C)c2c(c(O)c1C/C=C(\C)CCC(=O)OCCN1CCOCC1)C(=O)OC2,inactive,inactive,inactive,inactive,inactive,inactive,inactive,inactive,inactive,–,–,–,–,–,–,inactive,–,inactive,–,inactive
CCOC(=O)[C@H](CCc1ccccc1)N[C@@H](C)C(=O)N(CC(=O)O)C1Cc2ccccc2C1,inactive,inactive,inactive,inactive,inactive,inactive,inactive,inactive,inactive,inactive,inactive,inactive,inactive,inactive,–,inactive,–,inactive,–,–
CCCCCCCCCOC(C)=O,inactive,inactive,inactive,inactive,inactive,inactive,inactive,inactive,inactive,inactive,inactive,inactive,–,inactive,inactive,inactive,inactive,inactive,inactive,inactive
COCCOCC(OC)OC,inactive,inactive,inactive,inactive,inactive,inactive,inactive,inactive,inactive,inactive,inactive,–,inactive,inactive,inactive,–,inactive,inactive,inactive,–
OC(CCN1CCCC1)(c1ccccc1)C1CCCCC1 (stereo unspecified),inactive,inactive,inactive,inactive,inactive,inactive,inactive,inactive,inactive,inactive,inactive,–,inactive,inactive,inactive,inactive,inactive,–,–,–

# Reference: PubChem BioAssay (Tox21)
